Assay results reported in PubChem BioAssay.
Activity calls are given as the source filed them. Unless noted, the rule behind the calls is not given here.

Tests used:
[1] = compounds binding Alexa647 anti-His antibody – biochemical, small-molecule microarray, 635 nm fluorescence, artefact control for SMM control protein annotation, primary screen (AID 1128); details: higher = more signal;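 note: score merges feature fluorescence with signal-to-noise for each printed compound spot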
[2] = test system: Human papillomavirus type 1a E7 protein (residues 1-88); experiment: HPV1a E7 small-molecule binders, primary screen, biochemical, small-molecule microarray, residues 1-88, 635 nm (AID 1129); details: small-molecule microarray binding, fluorescence 635 nm; higher = more signal
[3] = biological target: Focal adhesion kinase 1 (Homo sapiens) (UniProt Q05397); experiment: PTK2 protein binding on printed compound slides – biochemical, small-molecule microarray, 635/667 nm fluorescence, BSA, DTT, primary screen (AID 1130); details: 635 nm fluorescence, higher = more signal;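 note: composite of spot emission at 667 nm and signal to noise over triplicate slides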
[4] = test system: Fibrinogen (Alexa647-labelled); experiment: Alexa647-fibrinogen binding to printed small molecules – biochemical, small-molecule microarray, 635/667 nm fluorescence, artefact control for SMM control-protein annotation, profiling panel (AID 1131); details: fibrinogen-A647 binding fluorescence, higher = more signal;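 note: z-score merges 667 nm fluorescence with per-spot signal-to-noise over triplicate slides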
[5] = biological target: Follistatin (Homo sapiens) (UniProt P19883); experiment: FST protein binding to printed compounds – biochemical, small-molecule microarray, 635/667 nm fluorescence, primary screen (AID 1132); details: 635 nm fluorescence, higher = more signal
[6] = biological target: Fibroblast growth factor 2 (Homo sapiens) (UniProt P09038); experiment: basic fibroblast growth factor binding to printed compounds – biochemical, small-molecule microarray, 635/667 nm fluorescence, primary screen (AID 1133); details: FGF2, fluorescence 635/667, higher = more signal
[7] = JC-1 mitochondrial potential readout, lung cancer cells – cell-based, A549, JC-1 fluorescence, basal, 24 h, 100 nL, profiling panel (AID 1138); details: higher = more signal;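 note: A549 lung adenocarcinoma cells under basal conditions with no added stimulus; test concentration not given here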
Lefty1 = Lefty1 protein binding to printed compounds – biochemical, small-molecule microarray, 635/667 nm fluorescence, primary screen (AID 1139); details: fluorescence 635/667, higher = more signal
[8] = test system: wheat germ agglutinin (Triticum aestivum), Alexa647-labelled; experiment: Alexa647-WGA lectin binding to printed small molecules – biochemical, small-molecule microarray, 635/667 nm fluorescence, artefact control for SMM control-protein annotation, profiling panel (AID 1140); details: WGA-A647 binding, 635 nm fluorescence, higher = more signal;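 note: score merges 667 nm feature emission with signal to noise over triplicate slides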
[9] = biological target: Luciferin 4-monooxygenase (Photinus pyralis) (UniProt P08659); experiment: inhibition of purified Photinus pyralis luciferase – biochemical, luminescence, purified enzyme, 2006 set, primary screen (AID 1141); details: purified firefly luciferase, SteadyGlo luminescence, 30 min; higher = more signal, called active from +8 up or from −8 down;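 note: cell-free assay with purified firefly luciferase at 100 ng per well in PBS; test concentration not given here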
[10] = test system: Wnt5a (protein binding on small-molecule microarray); experiment: small molecules binding Wnt5a protein – biophysical, small-molecule microarray, 635/667 nm fluorescence, primary screen (AID 1142); details: 635 nm fluorescence, higher = more signal;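 note: fluorescence read at 667 nm with signal to noise per printed feature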
[11] = ATP-based viability of Huh7 replicon cells – cell-based, CellTiter-Glo luminescence, basal, 48 h, cytotoxicity control for HCV replication inhibitor project, primary screen (AID 1143); details: higher = more signal, called active from +8 up or from −8 down;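 note: Huh7 hepatoma cells carrying a hepatitis C replication reporter with no stimulus; test concentration not given here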
[12] = Pseudomonas biofilm growth suppression – PAO1 strain, BacTiter-Glo luminescence, LB-PBS, primary screen (AID 1144); details: P. aeruginosa PAO1 biofilm, 12 h, higher = more signal
[13] = basal CRE-LacZ reporter activity in PC12 – cell-based, unstimulated, primary screen (AID 1145); details: no forskolin, luminescence, 4.5 h, higher = more signal, called active from +8 up or from −8 down
[14] = forskolin-driven CRE-LacZ activity in PC12 – cell-based, CRE-LacZ reporter, forskolin-stimulated, primary screen (AID 1146); details: luminescence, 4.5 h, higher = more signal, called active from +8 up or from −8 down;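 note: PC12 cells with 6xCRE LacZ reporter stimulated by forskolin 10 µM; beta-galactosidase reporter signal reflecting CREB driven transcription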
[15] = biological target: Streptavidin (Streptomyces avidinii) (UniProt P22629); experiment: compounds binding control protein streptavidin – biophysical, small-molecule microarray, 635/667 nm fluorescence, artefact control for SMM compound annotation, primary screen (AID 1147); details: higher = more signal;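 note: signal reflects streptavidin binding to arrayed compounds as a control protein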
[16] = probe aInhba binding on compound microarray – biochemical, small-molecule microarray, 635/667 nm fluorescence, primary screen (AID 1148); details: higher = more signal;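 note: score merges 667nm spot fluorescence with signal-to-noise for antibody binding to printed compounds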
Torsin-1A (Homo sapiens) [17] = biological target: Torsin-1A (Homo sapiens) (UniProt O14656); experiment: TOR1A wild-type binding on microarray – cell lysate, small-molecule microarray, lysate, 635/667 nm, primary screen (AID 1149); details: COS7 hTOR1A-WT lysate, 635 nm fluorescence, higher = more signal
Torsin-1A (Homo sapiens) [18] = biological target: Torsin-1A (Homo sapiens) (UniProt O14656); experiment: torsin A mutant lysate binding on microarrays – cell lysate, small-molecule microarray, COS7 lysate, 635/667 nm fluorescence, primary screen (AID 1150); details: COS7 hTOR1A mutant lysate, 635 nm fluorescence, higher = more signal;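 note: score pools 667 nm emission and signal to noise measuring lysate protein binding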
[19] = test system: Sonic hedgehog protein (Shh); experiment: Sonic hedgehog microarray binding compounds – biochemical, small-molecule microarray, 635/667 nm fluorescence, primary screen (AID 1151); details: 635 nm fluorescence, higher = more signal;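 note: Shh protein binding to compounds spotted on small-molecule microarray slides; score combines spot fluorescence intensity with signal-to-noise across triplicate slides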

Torsin-1A (Homo sapiens), sequence (O14656 whole entry, looked up): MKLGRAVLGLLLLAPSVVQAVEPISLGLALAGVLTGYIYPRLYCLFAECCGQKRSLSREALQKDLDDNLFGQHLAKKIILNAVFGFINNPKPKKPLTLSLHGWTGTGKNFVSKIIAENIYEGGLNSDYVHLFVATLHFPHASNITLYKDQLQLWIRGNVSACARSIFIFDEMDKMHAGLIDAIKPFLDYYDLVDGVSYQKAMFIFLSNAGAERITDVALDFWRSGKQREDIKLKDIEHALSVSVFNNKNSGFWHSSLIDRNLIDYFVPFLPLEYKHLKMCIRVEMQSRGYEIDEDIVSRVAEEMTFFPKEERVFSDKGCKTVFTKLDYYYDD
Focal adhesion kinase 1 (Homo sapiens), sequence (Q05397 whole entry, looked up): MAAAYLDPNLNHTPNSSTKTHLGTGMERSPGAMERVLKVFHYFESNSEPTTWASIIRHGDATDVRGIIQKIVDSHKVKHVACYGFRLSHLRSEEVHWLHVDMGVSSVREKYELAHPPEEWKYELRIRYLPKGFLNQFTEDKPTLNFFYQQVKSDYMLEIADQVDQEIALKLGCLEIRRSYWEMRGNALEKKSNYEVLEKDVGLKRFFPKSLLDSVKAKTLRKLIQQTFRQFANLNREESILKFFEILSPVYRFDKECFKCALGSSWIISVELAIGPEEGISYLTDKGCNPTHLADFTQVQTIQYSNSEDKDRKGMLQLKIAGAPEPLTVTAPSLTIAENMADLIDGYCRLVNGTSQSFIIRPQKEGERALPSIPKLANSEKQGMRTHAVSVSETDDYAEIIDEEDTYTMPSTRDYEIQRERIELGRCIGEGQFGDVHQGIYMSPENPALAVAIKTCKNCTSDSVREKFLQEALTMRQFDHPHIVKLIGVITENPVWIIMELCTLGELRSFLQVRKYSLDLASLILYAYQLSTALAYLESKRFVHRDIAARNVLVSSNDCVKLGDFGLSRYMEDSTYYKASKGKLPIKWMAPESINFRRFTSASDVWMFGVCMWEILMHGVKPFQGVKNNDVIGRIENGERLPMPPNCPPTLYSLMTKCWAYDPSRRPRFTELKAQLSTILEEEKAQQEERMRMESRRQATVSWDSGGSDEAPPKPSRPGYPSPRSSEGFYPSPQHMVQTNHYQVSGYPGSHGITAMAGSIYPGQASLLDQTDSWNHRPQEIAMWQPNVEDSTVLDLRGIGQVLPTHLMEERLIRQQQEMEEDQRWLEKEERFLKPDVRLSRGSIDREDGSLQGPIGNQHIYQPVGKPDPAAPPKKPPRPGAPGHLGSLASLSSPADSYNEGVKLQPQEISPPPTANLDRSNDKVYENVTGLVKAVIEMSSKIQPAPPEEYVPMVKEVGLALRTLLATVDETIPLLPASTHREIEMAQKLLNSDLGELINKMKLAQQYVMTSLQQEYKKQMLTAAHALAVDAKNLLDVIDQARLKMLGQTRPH
Fibroblast growth factor 2 (Homo sapiens), sequence (P09038 whole entry, looked up): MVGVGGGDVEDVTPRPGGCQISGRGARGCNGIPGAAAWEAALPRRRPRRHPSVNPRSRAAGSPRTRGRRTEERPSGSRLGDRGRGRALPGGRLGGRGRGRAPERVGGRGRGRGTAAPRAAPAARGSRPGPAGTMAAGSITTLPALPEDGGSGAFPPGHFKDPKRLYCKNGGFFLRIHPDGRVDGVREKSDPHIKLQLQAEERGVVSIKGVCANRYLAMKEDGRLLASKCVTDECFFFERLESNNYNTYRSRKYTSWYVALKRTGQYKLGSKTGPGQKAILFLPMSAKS
Luciferin 4-monooxygenase (Photinus pyralis), sequence (P08659 whole entry, looked up): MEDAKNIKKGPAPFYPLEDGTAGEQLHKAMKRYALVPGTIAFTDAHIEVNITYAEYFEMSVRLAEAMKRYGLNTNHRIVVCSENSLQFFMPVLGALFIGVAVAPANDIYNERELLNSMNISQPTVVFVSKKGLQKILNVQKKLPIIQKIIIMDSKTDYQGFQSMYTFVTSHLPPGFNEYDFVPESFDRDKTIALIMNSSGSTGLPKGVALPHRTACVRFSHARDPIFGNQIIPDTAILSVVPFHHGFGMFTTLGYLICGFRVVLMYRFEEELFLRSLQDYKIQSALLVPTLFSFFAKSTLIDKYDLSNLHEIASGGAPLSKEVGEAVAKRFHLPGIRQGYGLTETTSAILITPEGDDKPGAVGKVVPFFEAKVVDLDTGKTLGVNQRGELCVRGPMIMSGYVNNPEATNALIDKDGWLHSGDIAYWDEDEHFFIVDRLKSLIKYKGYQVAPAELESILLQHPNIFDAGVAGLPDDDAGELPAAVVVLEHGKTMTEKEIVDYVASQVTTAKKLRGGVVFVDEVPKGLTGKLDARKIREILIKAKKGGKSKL
Streptavidin (Streptomyces avidinii), sequence (P22629 whole entry, looked up): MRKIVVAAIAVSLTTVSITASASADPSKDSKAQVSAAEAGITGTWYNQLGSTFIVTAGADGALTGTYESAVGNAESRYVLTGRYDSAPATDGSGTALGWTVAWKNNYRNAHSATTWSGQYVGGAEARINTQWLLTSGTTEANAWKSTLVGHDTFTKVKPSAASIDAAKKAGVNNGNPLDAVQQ
Follistatin (Homo sapiens), sequence (P19883 whole entry, looked up): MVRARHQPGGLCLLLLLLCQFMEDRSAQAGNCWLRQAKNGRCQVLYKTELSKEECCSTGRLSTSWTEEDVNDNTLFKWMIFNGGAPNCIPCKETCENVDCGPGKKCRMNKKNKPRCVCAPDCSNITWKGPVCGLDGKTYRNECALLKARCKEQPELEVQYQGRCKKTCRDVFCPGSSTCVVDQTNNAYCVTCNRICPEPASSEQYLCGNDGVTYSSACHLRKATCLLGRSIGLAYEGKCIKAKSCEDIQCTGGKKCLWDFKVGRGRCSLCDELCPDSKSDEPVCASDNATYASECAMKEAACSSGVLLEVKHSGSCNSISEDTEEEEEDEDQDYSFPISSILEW

Compound | composite z-score [1] | composite z-score [2] | composite z-score [3] | composite z-score [4] | composite z-score [5] | composite z-score [6] | z-score [7] | composite z-score (Lefty1) | composite z-score [8] | z-score [9] | composite z-score [10] | z-score [11] | z-score [12] | z-score [13] | z-score [14] | composite z-score [15] | composite z-score [16] | composite z-score (Torsin-1A (Homo sapiens) [17]) | composite z-score (Torsin-1A (Homo sapiens) [18]) | composite z-score [19]
CC=CC(O)C1C=CC2C(=O)N(c3ccccc3)C(=O)C2N1Nc1ccc(C(C)C)cc1 (stereo not given) | 0.585 | 1.2 | 0.777 | 0.831 | 1.12 | 0.133 | -0.723 | 0.0518 | 1.32 | -0.959 (inactive) | 0.288 | 0.0547 (inactive) | -0.302 (inactive) | 0.0501 (inactive) | 0.133 (inactive) | 1.24 | 0.143 | -0.173 | 0.55 | -0.0469
COc1ccc(NN2C(C(O)c3ccc(OC)c(OCc4ccccc4)c3)C=CC3C(=O)N(C4CCCCC4)C(=O)C32)cc1 (stereo not given) | 0.867 | 1.21 | 0.625 | 1.01 | 1.29 | 0.0862 | 0.492 | 0.461 | 0.571 | 1.16 (inactive) | 0.285 | -2.17 (inactive) | -1.73 (inactive) | -0.322 (inactive) | 0.693 (inactive) | 1.19 | 0.0769 | -0.196 | 0.185 | -0.504
COCCOC(=O)N1C(=O)[C@@]2(c3cc(C#CCC(C(=O)OC)C(=O)OC)ccc31)[C@H](C(=O)N1CCCCCCC1)[C@H]1C(=O)O[C@H](c3ccccc3)[C@H](c3ccccc3)N1[C@@H]2c1ccc(OCCO)cc1 | 0.887 | 1.25 | 1.97 | 0.965 | 1.49 | 1.62 | -1.49 | 1.65 | 1.6 | -0.0546 (inactive) | 1.42 | -2.31 (inactive) | -1.02 (inactive) | -1.15 (inactive) | -0.0519 (inactive) | 3.01 | 1.69 | 2.01 | 1.87 | 2.32
CO[C@H]1O[C@H](CO)[C@@H](OC(=O)Nc2ccc(Oc3ccccc3)cc2)[C@H](OC(=O)Nc2ccccc2)[C@H]1OC(=O)Nc1ccccc1 | 1.88 | 1.27 | 1.12 | 0.985 | 1.07 | 1.61 | -1.69 | 0.444 | 1.08 | -0.923 (inactive) | 1.07 | -5.1 (inactive) | -2.24 (inactive) | 0.512 (inactive) | -1.64 (inactive) | 0.693 | 0.167 | 0.546 | 0.76 | 1.86
C=C(CCCC)C(=O)CC[C@H](OC(=O)c1cccnc1)c1cccc(OCCO)c1 | 0.637 | -0.395 | -0.262 | -0.847 | 0.254 | 0.275 | 1.28 | 0.563 | -0.288 | -1.2 (inactive) | 0.54 | -0.293 (inactive) | -0.0707 (inactive) | 11 (active) | 0.189 (inactive) | 0.0158 | -0.231 | 0.524 | 0.186 | 1.12
CCOC(=O)C1=CC[C@@H](c2ccccc2)N(S(=O)(=O)c2ccc(C)cc2)[C@H]1C(=O)OCC | 0.558 | 1.2 | 1.17 | 0.0499 | 0.305 | -0.128 | 1.84 | -0.238 | 0.951 | 0.693 (inactive) | 0.3 | -4.23 (inactive) | 1.43 (inactive) | -0.415 (inactive) | -0.76 (inactive) | 0.491 | 0.421 | 0.59 | 0.523 | -0.189
O=C1O[C@@H](c2ccccc2)[C@@H](c2ccccc2)N2[C@@H](c3ccccc3OCCO)[C@]3(C(=O)Nc4ccc(C#CC5(O)CCCCCC5)cc43)[C@@H](C(=O)Nc3nc4ccccc4s3)[C@H]12 | 1.22 | 1.21 | 0.237 | 0.991 | 1.25 | 1.02 | -1.98 | 0.744 | 0.847 | -0.84 (inactive) | 0.555 | -5 (inactive) | 0.207 (inactive) | 0.224 (inactive) | 0.474 (inactive) | 1.22 | -0.0195 | 0.711 | 0.659 | 0.902
O=C(CS)NCCCCCCNC(=O)[C@@H]1C[C@@H]2C(=O)N3CCC[C@H]3C(=O)N2[C@@H]1c1ccc(O)cc1 | 3.73 | 1.21 | 0.887 | -0.627 | 1.16 | 1.13 | -1.13 | -0.686 | -0.462 | -0.315 (inactive) | 0.133 | 0.589 (inactive) | 0.178 (inactive) | -0.39 (inactive) | -0.972 (inactive) | -0.974 | -0.129 | 0.971 | 1.1 | 0.881
CC(C)C(=C=CC[C@H](O)c1cccc(OCCO)c1)C[C@H](O)COCc1ccccc1 | 0.366 | 0.165 | 0.107 | 0.637 | 0.235 | 0.562 | -0.241 | 0.554 | -0.0699 | 0.209 (inactive) | 0.148 | -0.33 (inactive) | -0.457 (inactive) | 1.82 (inactive) | 0.526 (inactive) | 1.24 | 0.167 | 1.03 | 0.33 | 2.09
CN(C)C(=O)[C@]1(CCC(=O)OC(C)(C)C)N=C(c2ccc(OCCCO)cc2)O[C@@H]1c1ccccc1N=[N+]=[N-] | 0.128 | 1.3 | 0.383 | 0.996 | 1.25 | 0.347 | 0.752 | -0.037 | 1.15 | -7.84 (inactive) | 0.928 | -1.61 (inactive) | 0.878 (inactive) | 0.988 (inactive) | 0.0155 (inactive) | 1.38 | 0.105 | 1.62 | 2.11 | -0.149
